Values joined by “and” are separate entries in the source; they are usually repeats but may differ in a detail not shown here. Identical values can stand only once. The panel holds about 83,000 compounds, 20% with a hit somewhere; the sample as a whole holds those more often.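 For each line, cells grew in 96-well plates with the test compound present at a single concentration for 48 hours.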 Some structures have more than one record in an assay (separate samples or runs), and their calls can disagree. Active and inactive are the calls of the source. Rule for the calls: active = growth percent below 10; inactive = the rest.
Key:
Assay in all cases: NCI-60 one-dose screen, 48 h (100 = growth as untreated, 0 = no growth, -100 = all killed)
Settings in all cases: 10 µM unless noted
[1] = system: SK-MEL-2 melanoma
[2] = system: SN12C renal
[3] = system: UO-31 renal
[4] = system: TK-10 renal
[5] = system: ACHN renal
[6] = system: CAKI-1 renal
[7] = system: A498 renal
[8] = system: HL-60(TB) leukemia
[9] = system: CCRF-CEM leukemia
[10] = system: MOLT-4 leukemia
[11] = system: SR leukemia
[12] = system: RPMI-8226 leukemia
[13] = system: OVCAR-8 ovarian
[14] = system: OVCAR-5 ovarian
[15] = system: OVCAR-4 ovarian
[16] = system: SK-OV-3 ovarian
[17] = system: IGROV1 ovarian
[18] = system: OVCAR-3 ovarian
[19] = system: HS 578T breast
[20] = system: EKVX NSCLC

| SMILES | growth [1] | growth [2] | growth [3] | growth [4] | growth [5] | growth [6] | growth [7] | growth [8] | growth [9] | growth [10] | growth [11] | growth [12] | growth [13] | growth [14] | growth [15] | growth [16] | growth [17] | growth [18] | growth [19] | growth [20] |
| --- | --- | --- | --- | --- | --- | --- | --- | --- | --- | --- | --- | --- | --- | --- | --- | --- | --- | --- | --- | --- |
| O=S(=O)(F)c1cccc(Cl)c1C[P+](c1ccccc1)(c1ccccc1)c1ccccc1 | 97.1% (inactive) | 102% (inactive) | 88.3% (inactive) | 116% (inactive) | 97.7% (inactive) | 94.4% (inactive) | 122% (inactive) | 98.9% (inactive) | 86.7% (inactive) | 112% (inactive) | 95.3% (inactive) | 74.1% (inactive) | 84.3% (inactive) | 94.8% (inactive) | 90.2% (inactive) | 89.2% (inactive) | 85.4% (inactive) | 96.5% (inactive) | 103% (inactive) | – |
| Oc1cc(N2CC2)c(O)cc1N1CC1 | -37.5% (active) | – | -36.6% (active) | -7.44% (active) | 2.38% (active) | -1.5% (active) | -75.2% (active) | 16.1% (inactive) | 24.7% (inactive) | – | – | 2.53% (active) | 11.2% (inactive) | 2.7% (active) | 18% (inactive) | 2.44% (active) | -38.3% (active) | -34.4% (active) | -17.4% (active) | 58.4% (inactive) |
| COc1ccn(C)c(=O)c1C#N | 72.9% (inactive) | – | 87.2% (inactive) | 78.5% (inactive) | 102% (inactive) | 100% (inactive) | 86.2% (inactive) | 104% (inactive) | 120% (inactive) | – | 90% (inactive) | 102% (inactive) | 96.3% (inactive) | 105% (inactive) | 114% (inactive) | 91.9% (inactive) | 98.7% (inactive) | 93.8% (inactive) | 105% (inactive) | 105% (inactive) |
| Nc1ccc2c(c1)Cc1cc(N)ccc1-2 | 89.9% (inactive) | – | 62.6% (inactive) | 106% (inactive) | 97% (inactive) | 86.4% (inactive) | 84.9% (inactive) | 100% (inactive) | 60.1% (inactive) | 104% (inactive) | 95% (inactive) | 68.6% (inactive) | 99.7% (inactive) | 107% (inactive) | – | 82.3% (inactive) | 83.2% (inactive) | 87.6% (inactive) | 84.4% (inactive) | 61.2% (inactive) |
| CCCCCCCCCCCCCCCCCCn1cc[n+](C)c1 | -61.3% (active) and -51.7% (active) | -52.5% (active) and -68.4% (active) | -61.4% (active) and -66.1% (active) | -70.2% (active) and -72.4% (active) | -12.4% (active) and -43.5% (active) | -67.3% (active) and -78.6% (active) | -50.9% (active) and -44.9% (active) | 3.76% (active) and 2.22% (active) | 34% (inactive) and 67.8% (inactive) | 16.8% (inactive) and 9.25% (active) | 4.33% (active) and 19% (inactive) | 93.8% (inactive) and 75.6% (inactive) | -20.2% (active) and -37.4% (active) | -61.5% (active) and -59.7% (active) | -19.3% (active) and -13.3% (active) | 4.83% (active) and -9.16% (active) | -43.9% (active) and -43.1% (active) | -48.7% (active) and -56.3% (active) | – | – |
| CN(C)C(=S)SSC(=S)N(C)C | 109% (inactive) and 108% (inactive) | – | 79.1% (inactive) and 80.5% (inactive) | 106% (inactive) and 101% (inactive) | 100% (inactive) | 90.9% (inactive) | 95.1% (inactive) | 113% (inactive) | 68% (inactive) and 91.5% (inactive) | – | – | 85.6% (inactive) and 70% (inactive) | 95.4% (inactive) and 104% (inactive) | 97.4% (inactive) and 110% (inactive) | 107% (inactive) and 106% (inactive) | 122% (inactive) and 113% (inactive) | – | 88.5% (inactive) and 112% (inactive) | 101% (inactive) and 112% (inactive) | 69.4% (inactive) and 92.7% (inactive) |
| Cc1ccc(P(=O)(O)O)cc1 | 109% (inactive) | – | 96.6% (inactive) | 102% (inactive) | 109% (inactive) | 97.2% (inactive) | 115% (inactive) | – | 114% (inactive) | 116% (inactive) | 97.9% (inactive) | 112% (inactive) | 110% (inactive) | 114% (inactive) | 101% (inactive) | 128% (inactive) | 111% (inactive) | 118% (inactive) | 97.7% (inactive) | 100% (inactive) |
| Cn1cc(C(=O)C[n+]2ccccc2)c2ccccc21 | 104% (inactive) | – | 98% (inactive) | 115% (inactive) | 109% (inactive) | 99.5% (inactive) | 84.8% (inactive) | 98.8% (inactive) | 96.6% (inactive) | 103% (inactive) | – | 98.2% (inactive) | 114% (inactive) | 105% (inactive) | – | 101% (inactive) | 103% (inactive) | 109% (inactive) | – | 65.4% (inactive) |
| O=[N+]([O-])c1ccc(P(=O)(O)O)cc1 | 103% (inactive) | 101% (inactive) | 81.5% (inactive) | 101% (inactive) | 98.8% (inactive) | 95.7% (inactive) | 125% (inactive) | 105% (inactive) | 97.1% (inactive) | 102% (inactive) | 94.8% (inactive) | 108% (inactive) | 103% (inactive) | 101% (inactive) | 96.2% (inactive) | 99.8% (inactive) | 102% (inactive) | 113% (inactive) | 108% (inactive) | – |
| C[C@]12CC[C@H]3[C@@H](C[C@@H]4SC(Nc5cccc(F)c5)=N[C@@]45CC(=O)CC[C@]35C)[C@@H]1CCC2=O | 21.8% (inactive) | – | -26.9% (active) | 20.3% (inactive) | 1.56% (active) | 50.5% (inactive) | 22.9% (inactive) | 8.58% (active) | 4.95% (active) | -3.78% (active) | – | -22.3% (active) | 39.6% (inactive) | 65.5% (inactive) | 59.2% (inactive) | -18.4% (active) | – | -5.24% (active) | 35.4% (inactive) | 46.4% (inactive) |
| CCCC[C@H]1C(=O)O[C@H](C)[C@H](NC(=O)c2cccc(NC=O)c2O)C(=O)O[C@@H](C)[C@@H]1OC(=O)CC(C)C | 93.4% (inactive) | – | 57.3% (inactive) | 49.8% (inactive) | 56.6% (inactive) | 34.5% (inactive) | – | 37% (inactive) | 28.7% (inactive) | 31.1% (inactive) | – | 18.2% (inactive) | – | -27.7% (active) | 40.9% (inactive) | 68% (inactive) | 55.6% (inactive) | 43.4% (inactive) | – | 57.7% (inactive) |
| N#CCC(=O)c1ccccc1 | 114% (inactive) | – | 79% (inactive) | 119% (inactive) | 106% (inactive) | 101% (inactive) | 117% (inactive) | 98.4% (inactive) | 110% (inactive) | 95.2% (inactive) | – | 108% (inactive) | 96.5% (inactive) | 105% (inactive) | 109% (inactive) | 105% (inactive) | 104% (inactive) | 102% (inactive) | 107% (inactive) | 99% (inactive) |
| Cc1c(C)c(N)c(C)c(C)c1N | 15% (inactive) | – | 60.6% (inactive) | 90.8% (inactive) | -8.61% (active) | 46.6% (inactive) | 102% (inactive) | 103% (inactive) | 91.8% (inactive) | 84.1% (inactive) | 69.5% (inactive) | 98.7% (inactive) | 83.8% (inactive) | 85.1% (inactive) | 75.6% (inactive) | 91.3% (inactive) | – | 115% (inactive) | 114% (inactive) | 108% (inactive) |
| C/C=C(/C)C(=O)O[C@H]1CC[C@@]2(C)[C@@H]3CC[C@H]4[C@]5(O)C[C@H](O)[C@@]6(O)[C@@H](CN7C[C@@H](C)CC[C@H]7[C@@]6(C)O)[C@]5(O)C[C@@]42O[C@@]13O | 0.648% (active) | – | 81% (inactive) | 125% (inactive) | 113% (inactive) | 103% (inactive) | 127% (inactive) | – | 106% (inactive) | 112% (inactive) | 97.4% (inactive) | 113% (inactive) | 91.9% (inactive) | 103% (inactive) | 102% (inactive) | 118% (inactive) | 49.3% (inactive) | 120% (inactive) | 116% (inactive) | 107% (inactive) |
| CCCN1C(=O)NC(=O)C(CC)(N2C(=O)c3c(F)c(F)c(F)c(F)c3C2=O)C1=O (stereo not given) | -65.2% (active) | – | -98.8% (active) | -76.4% (active) | -79.4% (active) | -89.9% (active) | -85.3% (active) | -80.1% (active) | -56.7% (active) | -79.6% (active) | – | -30% (active) | -56.7% (active) | -88.1% (active) | -43.1% (active) | -25.4% (active) | -77.9% (active) | -96.4% (active) | – | -44.4% (active) |
| O=C1NC(=O)C(=Cc2ccccc2)C(=O)N1 | 106% (inactive) and 114% (inactive) | – | 93.5% (inactive) | 106% (inactive) and 102% (inactive) | 99.5% (inactive) and 112% (inactive) | 84.2% (inactive) and 103% (inactive) | 128% (inactive) and 94.2% (inactive) | – | 90.7% (inactive) and 107% (inactive) | 81.5% (inactive) and 109% (inactive) | 89.7% (inactive) and 107% (inactive) | 112% (inactive) and 110% (inactive) | 104% (inactive) | 108% (inactive) | 109% (inactive) and 112% (inactive) | 106% (inactive) and 107% (inactive) | 92.5% (inactive) and 104% (inactive) | 102% (inactive) and 111% (inactive) | 119% (inactive) and 103% (inactive) | 98.4% (inactive) and 101% (inactive) |
